High-throughput results (PubChem)
Rows were chosen to be rich in hits. Some 4.1% of all compounds tested hit in one or more screens of this group.
DAX1 inh-1: DAX1 (NR0B1) inhibition, primary screen; 370,000 compounds, 1.1% hits; inhibition, % at 6.8 µM; HEK293T StAR-luciferase reporter, SF-1/DAX-1 repression relief;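 active = inhibition above the mean over all tested compounds plus 3 SD, cut at about 3.6% in these data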;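 also: 0% = DAX-1 cells with DMSO and 100% = cells lacking DAX-1 with DMSO; higher inhibition means more luminescence from relief of DAX-1 repression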
ssDAF12 agonist: S. stercoralis DAF-12 activation, primary screen; HEK293 ssDAF-12/GRIP1 lit1-tk-luc reporter, luminescence; % of 3 µM dafachronic acid response; activation, % at 6.8 µM; 370,000 compounds, 1% hits; AID 652126;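 active = activation above the mean over all tested compounds plus 3 SD, cut at about 0.9% in these data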;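 also: 0% = DMSO-only wells and 100% = 3 µM delta7-dafachronic acid wells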
DAX1 inh-2: NR0B1 (DAX1) inhibition | AID 504766 | 340,000 compounds, 0.99% hits | HEK293 Gal4-DAX1 luciferase reporter, luminescence | inhibition, % at 6.75 µM | P51843;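 active = inhibition above the mean over all tested compounds plus 3 SD, cut at about 4.2% in these data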;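 also: 0% = DAX1-transfected cells with DMSO and 100% = empty-vector control cells with DMSO; inhibition shows as a rise in luminescence from relieved DAX1 repression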
Target sequence (P51843 207-470 limits assumed): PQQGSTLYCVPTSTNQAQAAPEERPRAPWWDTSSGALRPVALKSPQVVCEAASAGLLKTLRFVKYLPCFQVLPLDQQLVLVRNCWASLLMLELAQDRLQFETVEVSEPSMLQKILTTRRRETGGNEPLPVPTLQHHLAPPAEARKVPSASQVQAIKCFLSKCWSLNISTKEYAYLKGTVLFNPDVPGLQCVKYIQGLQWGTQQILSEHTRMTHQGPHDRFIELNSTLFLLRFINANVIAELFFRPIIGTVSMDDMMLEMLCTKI
hcDAF-12 act: H. contortus DAF-12 activation, primary screen; HEK293 hcDAF-12 lit1-tk-luc reporter, luminescence; 0% DMSO, 100% Δ7-dafachronic acid; activation, % at 6.8 µM; 370,000 compounds, 1.4% hits; AID 652067;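 active = activation above the mean of all tested compounds plus 3 SD, cut at about 5.5% in these data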;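 also: 100% = response to 3 µM Δ7-dafachronic acid high control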
hgDAF-12 ag: activates the H. glycines DAF-12 receptor ligand-binding domain | HEK293 GAL4-hgDAF12 UAS-luciferase reporter, agonist luminescence; normalized to butyrate control | activation, % at 6.8 µM | 370,000 compounds, 1.8% hits | AID 687014;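 active = activation above a cutoff set at the mean of all screened compounds plus 3 SD, cut at about 10% in these data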;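 also: 0% = DMSO wells and 100% = sodium butyrate wells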
DAX1 conf: confirmation of human DAX1 (NR0B1) inhibitors | shares compounds with DAX1 inh-1 | HEK293T StAR-promoter luciferase reporter, SF-1/DAX-1 repression | inhibition, % at 6.8 µM | 2,400 compounds, 87% hits | AID 652134;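 active = inhibition above the average of every tested compound plus 3 SD, cut at about 3.8% in these data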;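 also: 0% = DAX-1 cells with DMSO and 100% = no DAX-1 control cells with DMSO; active compounds raise luminescence by relieving repression of the StAR reporter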
Target sequence (P51843 whole entry, looked up): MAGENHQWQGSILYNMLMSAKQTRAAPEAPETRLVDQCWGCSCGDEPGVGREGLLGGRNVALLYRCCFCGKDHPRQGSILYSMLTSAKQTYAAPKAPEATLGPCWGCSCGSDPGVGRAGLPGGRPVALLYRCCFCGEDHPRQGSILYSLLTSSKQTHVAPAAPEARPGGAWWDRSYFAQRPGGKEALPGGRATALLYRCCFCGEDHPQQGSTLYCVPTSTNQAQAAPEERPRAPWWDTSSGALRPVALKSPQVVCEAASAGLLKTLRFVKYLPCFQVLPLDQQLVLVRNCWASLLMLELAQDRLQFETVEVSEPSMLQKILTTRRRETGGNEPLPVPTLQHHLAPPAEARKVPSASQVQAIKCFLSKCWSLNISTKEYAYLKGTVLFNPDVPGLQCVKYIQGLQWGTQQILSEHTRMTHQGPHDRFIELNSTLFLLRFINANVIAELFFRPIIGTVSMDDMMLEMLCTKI
SF1 AF2mut Luc: nonselective inhibitor or artifact in SF-1 mutant DAX1 counter-screen; shares compounds with DAX1 inh-1; HEK293 StAR-luciferase, SF-1 AF2 mutant, luminescence; inhibition, % at 6.8 µM; 2,400 compounds, 78% hits; AID 652136;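 active = inhibition above the mean of all tested compounds plus 3 SD, cut at about 3% in these data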;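 also: 0% = DAX-1 transfected cells with DMSO and 100% = cells without DAX-1 with DMSO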
* marks the source's active call; other numbers are inactive results; · = not tested or not shown.

SMILES | DAX1 inh-1 | ssDAF12 agonist | DAX1 inh-2 | hcDAF-12 act | hgDAF-12 ag | DAX1 conf | SF1 AF2mut Luc
Cc1ccc2ncccc2c1 | 0.4 | -0.2 | 0.1 | -1.8 | -0.1 | · | ·
O=C(NCc1ccccc1)[C@@H]1CCCN1C(=O)[C@H]1CCCN1C(=O)c1cccs1 | 0.8 | -0.8 | · | -1.4 | 1.7 | · | ·
O=C(C=Cc1ccccc1)N1CCCCC1 | 5.2* | -0.5 | 2.2 | 2.5 | 5.4 | 6.2* | 4.7*
CCc1ccc(/C(C)=N/NC(=O)c2ccccn2)cc1 | 0.3 | -1.0 | 1.7 | -0.3 | 0.6 | · | ·
O=C(NCCc1ccccn1)c1ccc2nc(Cc3ccccc3F)oc2c1 | 7.0* | 0.1 | 2.1 | 1.0 | 8.5 | 6.9* | 5.2*
Cc1ccc(S(=O)(=O)Nc2cccc(-c3ccc(N4CCCCCC4)nn3)c2)cc1 | 4.9* | -0.7 | 0.2 | 1.0 | 5.8 | 7.5* | 4.2*
O=C(Nc1nnc(C2CC2)s1)c1cc2ccccc2o1 | 6.1* | 0.3 | 2.4 | 3.4 | 13.0* | 7.3* | 4.8*
Cn1ccnc1SCC(=O)Nc1ccc2ccccc2c1 | 5.7* | 1.2* | 0.3 | 5.0 | 9.1 | 10.3* | 6.3*
Cc1cccc(C)c1OCc1cc(C(=O)N2CCC(C3CCCCC3)C2)no1 (configuration not stated) | 4.7* | 0.5 | 1.6 | 1.0 | 10.1 | 5.0* | 4.0*
CCOC(=O)CC[C@@]1(C(=O)OCC)C[C@@H](CC(=O)NCc2ccc(OC)c(OC)c2)C(=O)N2CCCC=C21 | 0.2 | -1.2 | · | -0.6 | -1.8 | · | ·
Cc1ccc(C2C3=C(CC(C)(C)CC3=O)NC3=C2C(=O)c2ccccc23)cc1 (configuration not stated) | -1.0 | -2.0 | -1.7 | 0.3 | -2.0 | · | ·
COc1ccc(OC)c(NC(=O)c2ccccc2N(Cc2ccccc2)C(=O)C(C)Cl)c1 (configuration not stated) | -0.7 | -1.3 | · | -2.3 | -0.7 | · | ·
Cc1ccc(NC(=O)NNC(=O)CSC2CCc3ccccc32)c(C)c1 (configuration not stated) | 1.8 | -0.2 | · | 1.9 | -0.8 | · | ·
O=C(c1cc(-c2ccc(Cl)c(Cl)c2)on1)N1CCOCC1 | 1.0 | 0.0 | 1.5 | 1.5 | 3.1 | · | ·
C[C@@H]1[C@@H](c2ccccc2)OC(O)([C@H](Cc2ccccc2)NC(=O)OC(C)(C)C)CN1C (some centres not stated) | · | -1.9 | · | -1.1 | 1.8 | · | ·
O=C1CN(C(=O)N[C@@H](Cc2ccccc2)C(=O)N[C@@H](Cc2ccccc2)C(=O)O)c2ccccc2N1 | 0.6 | -1.2 | 1.1 | -0.1 | -1.7 | · | ·
COc1ccc(-c2noc(-c3ccoc3C)n2)cc1OC | 1.6 | -0.3 | 2.7 | 1.8 | 2.8 | · | ·
COC(=O)[C@]12C[C@H](CC(=O)N3CCOCC3)C(=O)N(CCC3=CCCCC3)C1=C[C@H](COCc1ccccc1)O[C@@H]2C | -1.3 | -1.4 | · | -1.8 | -0.3 | · | ·
O=C(N/N=C/c1ccsc1)c1ccccn1 | 5.7* | 0.6 | 5.0* | 6.3* | 13.2* | 4.7* | 2.7
COc1ccccc1Cc1c(-c2ccc(Cl)cc2)nc2ccc(Br)cn12 | 5.5* | -0.1 | · | 1.1 | 4.0 | 6.3* | 4.3*
CC(C)c1ccc(/C=C2\SC(=O)N(CC(=O)NCCCn3ccnc3)C2=O)cc1 | 6.8* | 0.2 | 0.8 | 3.5 | 10.7* | 6.2* | 6.5*
Oc1ccc2[nH]cc(-c3cccs3)c2c1-c1ccccc1 | -0.2 | -0.6 | · | 0.0 | -3.2 | · | ·
O=C(Nc1ccc(S(=O)(=O)N2CCCCCC2)cc1)c1[nH]ncc1[N+](=O)[O-] | 7.0* | -0.2 | 1.2 | -0.3 | 4.6 | 3.2 | 2.1
O=C(CNC(=O)c1cn2ccccc2n1)Nc1ccc(F)c(F)c1 | 6.2* | 0.2 | 3.1 | 2.4 | 8.7 | 8.5* | 5.7*
COC(=O)[C@]12C[C@H](CC(=O)NCCCCc3ccccc3)C(=O)N(Cc3cccc4ccccc34)C1=C[C@H](COCc1ccccc1)O[C@@H]2C | 1.6 | -1.1 | · | -1.2 | 3.2 | · | ·
SMILES | DAX1 inh-1 | ssDAF12 agonist | DAX1 inh-2 | hcDAF-12 act | hgDAF-12 ag | DAX1 conf | SF1 AF2mut Luc
Nc1ccc(-c2nc3cc(N)ccc3s2)cc1 | 4.8* | 1.0* | 0.1 | 6.5* | 20.9* | 11.0* | 4.2*
CCCCCNC(=O)C(C1CC1)n1c(=O)c(-c2cc3ccccc3[nH]2)nc2ccccc21 (configuration not stated) | 0.1 | -0.4 | · | 2.1 | 3.3 | · | ·
CCCCCCC(=O)NC1CCCCN(C)C1=O (configuration not stated) | -0.9 | -0.7 | · | 0.2 | 2.8 | · | ·
COC(=O)C1=C(C)N(Cc2ccccc2C(F)(F)F)C(=NCc2ccc3c(c2)OCO3)NC1c1ccccc1 (configuration not stated) | 0.5 | -1.1 | · | 0.2 | 0.3 | · | ·
O=C(Nc1ccccc1)C(=O)Nc1ccc2c(c1)N(C(=O)C1CC1)CCC2 | 6.0* | 0.1 | 2.3 | 3.0 | 10.8* | 4.1* | 0.0
CCOc1ccc(-n2c(SCC(=O)Nc3cccc4ccccc34)nnc2-c2cccs2)cc1 | -2.9 | -1.1 | · | -0.3 | 2.3 | · | ·
CCN1C(=O)/C(=C/C=C2/SCCN2C)SC1=S | 4.7* | 0.1 | 3.9 | 5.8* | 10.2 | 10.5* | 5.6*
CC(=Nc1ccccc1)C1=C(O)C(Cc2ccc(O)cc2)NC1=O (configuration not stated) | 0.0 | -0.6 | 0.9 | -0.8 | -0.9 | · | ·
CCOc1ccccc1N1CC(C(=O)NCCC2=CCCCC2)CC1=O (configuration not stated) | 5.2* | -0.9 | 1.6 | 3.7 | 8.5 | 4.1* | 3.3*
COc1ccc2c(c1)CCC/C2=N/OC(=O)c1ccccc1OC | -0.1 | -0.9 | -1.2 | -0.8 | 3.0 | · | ·
COC(=O)c1cc2c(c3c4cc(OC)ccc4n(S(=O)(=O)c4ccc(OC)cc4)c13)C(=O)N(Cc1ccccc1)C2 | -0.2 | -1.2 | · | -0.2 | 1.2 | · | ·
Cc1ccc(F)cc1NC(=O)COC(=O)c1ccc2ncsc2c1 | 4.7* | -0.1 | -0.4 | 0.6 | 3.3 | 3.6 | 0.5
Nc1c(C(=O)Nc2ccc3c(c2)OCCO3)nnn1Cc1ccc(Cl)cc1 | 8.7* | 0.4 | 2.5 | 4.6 | 12.2* | 7.7* | 5.2*
CN(C(=O)CSc1nc2ccccc2o1)C1CCCCC1 | 9.0* | 0.2 | 2.2 | 0.3 | 13.1* | 7.2* | 5.9*
COc1ccc(CN(C)C(=O)[C@H]2O[C@@H](n3ccc(=O)[nH]c3=O)[C@H](O)[C@@H]2O)cc1OC | 4.7* | -0.8 | · | 0.2 | -1.2 | 0.3 | -0.4
O=C(Nc1ccc2ccccc2c1)c1cnccn1 | 5.5* | 0.9 | 1.5 | 6.4* | 10.9* | 14.4* | 7.9*
Cc1ccc(C(=O)OCc2cc(=O)n3c(C)csc3n2)s1 | 4.8* | -1.1 | -0.3 | 1.8 | 1.6 | 2.8 | 1.9
COc1ccccc1NC(=O)Nc1ccc2c(c1)nc(C)n2C | 6.0* | 0.5 | -1.1 | 5.0 | 13.1* | 17.5* | 9.7*
COc1ccc(-c2coc3cc(O)ccc3c2=O)cc1 | 4.9* | -0.4 | 2.1 | 5.3 | 8.2 | 11.0* | 5.1*
COc1ccccc1CN1CCC(CNS(=O)(=O)c2cc(-c3onc(C)c3C)ccc2OC)CC1 | 4.6* | -1.6 | 0.6 | -2.4 | -2.0 | 3.1 | 3.1*
Cc1c(C(=O)OCC(=O)NCc2ccco2)oc2ccccc12 | 4.5* | -1.1 | 0.6 | -1.7 | 2.1 | 1.1 | 1.0
